# The full list was thinned out, with hits kept by preference.
# Pf Dd2 inh – inhibitors of Plasmodium falciparum Dd2 growth; P. falciparum Dd2 growth, SYBR Green, 72 h; Potency, µM (top dose mostly 28.9 µM), most hits filed as inhibitors; 120,000 compounds, 4.3% hits; AID 1347417; active means well fitted inhibition curve with a large enough effect; further: nearly all actives have a fitted effect of over 65% in size
#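 Infected erythrocytes (Dd2, 0.3% parasitemia, 2.5% hematocrit final) are added to compound in RPMI-1640/Albumax II medium, grown 72 h at 37C in low oxygen, then lysed with saponin/Triton-X containing SYBR Green and read by fluorescence.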
# A number is an active result; n = inactive; [ ] = dose if it differs, or a comment.
SMILES,Pf Dd2 inh
COc1ccc(N2CC(c3noc(-c4cccc(C)c4)n3)CC2=O)cc1 (stereo not given),n
COc1ccccc1C(=O)N1CCc2nc(C3CC3)nc(-c3ccc(Cl)cc3)c2C1,11µM
CN(CCCNC(=O)c1cc2c(=O)n(C)c3ccccc3c2s1)Cc1ccccc1,10µM
COc1ccc(-c2noc([C@@H](C)NC(=O)C3CCCCC3)c2C(=O)O)cc1,n
Cc1noc(C)c1-c1cn(CCNS(=O)(=O)c2ccc(Cl)cc2)nn1,n
O=C(CN1CCSc2ccccc21)N1CCN(c2ccc(F)cc2)CC1,n
c1ccc(Cn2cc(CN3CCCOCC3)c(-c3cc4ccccc4o3)n2)cc1,11.2µM
CCCCN(CCCNC(=O)c1cc(Nc2ccc(OC)c(OC)c2)nc2ccccc12)Cc1ccccc1,2.2µM
CC(C)c1ccc(CNC(=O)C2CCN(c3cc(C(F)(F)F)ncn3)CC2)cc1,n
COc1ccc(NC(=O)Cn2cccc2-c2nc(-c3ccc4c(c3)OCO4)no2)cc1OC,n
CC(=O)N1CCC(Oc2ccc(Cl)cc2C(=O)NCCOc2cccnc2)CC1,n
O=c1[nH]c(N2CCOCC2)nc2c1CCN(Cc1ccc(Cl)cc1)CC2,n[5.79 µM]
CC1CCN(C(=O)c2c(NC(=O)c3ccccc3F)sc3c2CCC(C(C)(C)C)C3)CC1 (stereo not given),8.9µM
CCn1cnnc1-c1nn(C)c2c1CN(C(=O)CCC(=O)N1CC(=O)Nc3ccccc31)CC2,n
COc1ccc(NC(=O)N2C[C@@H]3C[C@H](C2)c2ccc(NC(=O)COc4ccccc4)c(=O)n2C3)cc1,n
O=C(Nc1ccc2c(N3CCCC3)ncnc2c1)c1cc(F)ccc1F,3.16µM
CC1=C[C@@H](CNC(=O)c2ccccc2)[C@H](C(C)C)C[C@H]1CC(=O)N1CCCC1,11.2µM
COc1ccccc1-c1ncc2c(n1)OCCN(c1cccc(C(F)(F)F)c1)C2=O,n
CCOC(=O)C1(Cc2ccccc2F)CCCN(C(=O)C2=C(C)OCCO2)C1 (stereo not given),n
CC(=O)Nc1ccc(Nc2ncnc3c2c(-c2ccccc2)cn3-c2ccccc2)cc1,n
O=C(Nc1ccc(Oc2ccccc2)cc1)N[C@H]1CO[C@H]2[C@@H]1OC[C@@H]2n1cc(-c2ccccn2)nn1,n
COc1ccc(CC(=O)NCCc2csc(-c3ccc(Cl)cc3)n2)cc1,n
CN(C)C(=O)N1CCCn2nc(CNC(=O)C(=O)c3ccco3)cc2C1,n
COC(=O)c1ccc(N2C[C@H]3OC(=O)N(Cc4ccccc4OC)[C@H]3C2)nc1,n
Cc1c(Cl)cccc1-c1ccc(/C=C(\C#N)c2nc3ccccc3[nH]2)o1,n
SMILES,Pf Dd2 inh
COCC(=O)N[C@@H]1CN(Cc2cccc(OC)c2OC)C[C@H]1CO,n
O=C(NC1CC1)c1ccc(CC2CCN(C(=O)c3ccc4ccccc4n3)CC2)cc1,2µM
Cc1cc(C(=O)N2C[C@@H](Oc3cccnc3)C[C@H]2C(=O)N2CCOCC2)n(C)n1,n
COc1cccc(CN2CCNC(=O)C2CC(=O)N2CCC(O)CC2)c1OC (stereo not given),n
CC1=C[C@@H](CN2CCC(C(N)=O)CC2)[C@H](C(C)C)C[C@H]1Cc1nnc(C(C)(C)C)o1,n
Cc1ccc(NC(=O)C2CCN(S(=O)(=O)c3cccc4nonc34)CC2)cc1C,n
O=C1N[C@H](CCC(=O)N2CCN(CCc3ccncc3)CC2)C(=O)Nc2ccccc21,n
COc1cccc(-n2c(SCc3cccc(C)c3)nc3c([nH]c4ccccc43)c2=O)c1,10µM
Cc1cc(C)cc(C(=O)N2CCCC(n3cc(-c4nc(C(C)C)no4)nn3)C2)c1 (stereo not given),n
COc1ccccc1-c1nn2c(=O)cc(CN3CCN(S(=O)(=O)c4ccc(C)cc4)CC3)nc2s1,n
CC(C)Oc1cc(N(C)CC2CC(=O)N(C(C)(C)C)C2)nc(N)n1 (stereo not given),n
O=C(Nc1ccc([C@H]2OCC(=O)N(Cc3cccnc3)[C@@H]2CO)cc1)c1cc(F)cc(F)c1,n
O=C1Nc2ccccc2CC12CCCN(Cc1ccc(C(F)(F)F)cc1)C2 (stereo not given),n
CCc1nc2c(c(-c3ccc(O)cc3)n1)CCN(C(=O)c1ccc(F)cc1)CC2,n
COC(=O)[C@@H]1Cc2c([nH]c3ccccc23)[C@H]2C[C@@H](N3CCCCC3)C[C@@H](c3ccccc3F)N21,4µM
Cc1ccc(NCc2cccn2-c2nnc(N3CCC(C(=O)NCc4ccc(OC(C)C)cc4)CC3)s2)cc1,n
O=C(CSc1nc2c(oc3ccccc32)c(=O)n1Cc1ccco1)Nc1ccccc1,n
CCC(=O)N1C[C@@H]2C(=O)N(C)C(=O)[C@@H]2C1,n
Cc1nc(-c2c3n(c(=O)n(CC(=O)Nc4ccccc4F)c2=O)CCCCC3)no1,n
COCCNc1ncccc1-c1noc([C@@H]2CCCN2C2CCC2)n1,n
COCc1nc(C2CCCN(C(=O)c3cccc(C)c3)C2)no1 (stereo not given),n
Cc1cccc(N2CCN(C(=O)CCc3c(C)nc4c(c3C)c(=O)n(C)c(=O)n4C)CC2)c1C,n
CC1=C[C@@H](CN2CCN(CCO)CC2)[C@H](C(C)C)C[C@H]1Cc1nnc(C)o1,n
CCCCNc1nc2ccccc2c2nc(-c3ccccc3)nn12,3.2µM
O=C(COc1cccc(-c2nnc3n2CCCC3)c1)N1CCN(c2ccccc2F)CC1,5µM
SMILES,Pf Dd2 inh
Cc1cccnc1NCCNc1nc(C(C)C)nc2c1cnn2C,n
O=C1N[C@H](CCC(=O)N2CCC(c3nc4ccccc4[nH]3)CC2)C(=O)Nc2ccccc21,n
O=C1NCc2ccccc2CC12CCN(Cc1ccc(Cl)cc1)C2 (stereo not given),n
Cc1cccc(CCNC(=O)CN(c2ccc(C(C)C)cc2)S(=O)(=O)c2c(C)nn(C)c2C)c1,10µM
COc1ccc2c(c1)OCC(CNC(=O)c1ccc(-c3nnn(C)n3)cc1)C2 (stereo not given),n
COc1ccc(-c2noc(-c3cccn3CC(=O)N3CCN(c4ccc(F)cc4)CC3)n2)cc1F,n
COc1ccc(-c2ccc3ncc(Nc4cccnc4OC)n3n2)cc1OC,n
CC(C)(C)CC(=O)N1CC[C@@H](CC(=O)O)[C@@H](CCN2CCN(c3cccc(C(F)(F)F)c3)CC2)C1,n
C[C@@]1(O)CCN(C(=O)C2(c3ccccc3)CC2)C[C@@H]1Cc1ccccc1,n
Cc1cc(C)n(Cc2ccc(C(=O)NCC3Cn4cccc4CN3Cc3ccccc3)o2)n1 (stereo not given),5µM
NCCC(=O)N1CCCC(N2CCN(Cc3ccc4c(c3)OCO4)CC2)C1 (stereo not given),n
O=C(c1ccc(F)c(Cl)c1)N1CC(CO)C2(CCNCC2)C1 (stereo not given),n
CCn1nccc1C(=O)N1C[C@@H](COCC2CC2)[C@H](c2ccncc2)C1,n
COC(=O)C1=C(C)N=C2SC=C(CC(=O)NCC3CCCO3)N2C1c1ccccc1C (stereo not given),n
C[C@@H](NCC1CC1)c1onc(-c2ccc(Cl)cc2)c1C(=O)O,n
COc1ccc2c(CNC3CCCCCC3)c(C(=O)O)n(Cc3cccc(F)c3)c2c1,n
O=C(c1ccccc1)N1CCC2(C1)C(=NC1CCCC1)NC(=O)N2c1cc(F)cc(F)c1 (stereo not given),n
O=C1CCC2(CNC(=O)C3CCOCC3)CCCC=C2N1 (stereo not given),n
O=C(Cn1nc(-c2ccc(Cl)cc2)c2ccccc2c1=O)Nc1cccc(Br)c1,n
Cc1c(CC(=O)NC2CCOCC2)c2c(n1Cc1ccc(F)cc1)CCCC2=O,n

# Assay outcomes: PubChem BioAssay, National Center for Advancing Translational Sciences (NCATS)
